Among all 360,000 compounds or so, about 2,600 (0.72%) were called active.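 How the source made its calls: active means inhibition of the luminescence signal of 40% or more relative to plate controls, in a single-dose primary screen at 18.75 µM; inactive means the rest.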 This excerpt belongs to a sample that is enriched for actives.

A short description of this test: HIF-2a reporter inhibitors, primary screen, luminescence, 786-0 RCC cells (AID 624352). To be noted: 786-0 RCC cells HIF-2a reporter, luciferase luminescence, overnight; at 18.8 µM; active compounds read high.
`CCCCCCCCCCCCn1ccc(=N)cc1`: the inhibition (usually the change of the read-out against control, counted positive when it falls) is 51.2% (active).

As for `CCC(C)(O)C(=O)OC1C(=O)OC2CC3C(C)=CC(=O)C(O)C3(C)C3C4(O)OCC23C1C(C)C4O` (stereo not given), the inhibition is 66.3% (active).

In the case of `Cc1nc2nc(C)c(CCC(=O)N3CCC4(CC3)OCCO4)c(C)n2n1`, the inhibition is -0.723% (inactive).

As for `c1ccc2sc(C3CCCNC3)nc2c1` (stereo not given), the inhibition was -94.5% (inactive).

With `CC(Cc1cccs1)NCc1ccc(Cl)cc1` (stereo not given), the inhibition is -5.05% (inactive).

Turning to `CC(C)c1c(CN(C)C(C)Cc2ccccc2)n(C)n(-c2ccccc2)c1=O` (stereo not given), the inhibition is 17.5% (inactive).

For `CC[C@H]1CC2CN3CCc4c([nH]c5ccccc45)C(C(=O)OC)(C2)C13` (stereo not given in full), the inhibition was 20.3% (inactive).

As to `CCOC(=O)C1CN(C)CCC1=O` (stereo not given), the inhibition was 12.2% (inactive).

With `COc1cc(OC)cc(C2(C#N)CCN(C)CC2)c1`, the inhibition is 13.2% (inactive).

Take `COC(=O)C[C@H]1CC[C@H]2NC[C@@H](O)COC[C@@H]2O1`: the inhibition is 10.3% (inactive).

Regarding `CN1CCN(Cc2ccccc2C(F)(F)F)CC1`, the inhibition was 9.38% (inactive).

For the molecule `C[C@]12CC[C@H](O)C[C@H]1CC[C@@H]1C2CC[C@]2(C)[C@@H](C3=CC(=O)OC3)[C@@H](O)C[C@]12O` (stereo not given in full), the inhibition is 33.4% (inactive).

Regarding `COc1ccc(Br)cc1CNCCc1cccc(Cl)c1`, the inhibition is 7.99% (inactive).

Take `Cc1ccc(P(=S)(c2ccc(C)o2)N2CCOCC2)o1`: the inhibition was -0.609% (inactive).

Take `Cc1nc2ccccn2c1P(=S)(N1CCCCC1)N1CCCCC1`: the inhibition was 18.1% (inactive).

As for `CC=C(C)C(=O)OC1CCN2CC=C(COC(=O)C(O)(C(C)OC)C(C)(C)O)C12` (stereo not given), the inhibition is 3.51% (inactive).

For `C[C@]12CC[C@H](O)CC1=C([N+](=O)[O-])CC1C2CC[C@@]2(C)C1CC[C@@H]2O` (stereo not given in full), the inhibition is -4.21% (inactive).

Take `O=P(OC1=CCCCC1)(c1ccccc1)c1ccccc1`: the inhibition was 12.4% (inactive).

On to `CC(=CCOc1ccc2ccc(=O)oc2c1)C1=CC(=O)C(C)(C)O1`, for which the inhibition is 65.2% (active).

As for `CCOC(=O)[C@]12Cc3ccccc3[C@H]1N(C1CCCCC1)C(=O)c1cc(OC)ccc12`, the inhibition is 81.9% (active).

In the case of `NC(=O)Nc1cccc(C(F)(F)F)c1`, the inhibition is 1.29% (inactive).

In the case of `COC(=O)C1=C(c2cc3ccccc3s2)C[C@@H]2CC[C@H]1N2C(=O)NC(C)C`, the inhibition is 6.19% (inactive).

Consider `O=c1[nH]c(=O)n(-c2ccc(F)cc2)c(O)c1C=NCCN1CCCCC1`, for which the inhibition is 24.6% (inactive).

As to `CC1([N+](=O)[O-])COP(=O)(Nc2ccc(F)cc2)OC1` (stereo not given), the inhibition was 17.4% (inactive).

Consider `Cc1nn(-c2ccccc2)c(C)c1NC(=O)COC(=O)Cc1ccccc1`, for which the inhibition is 8.24% (inactive).

In the case of `CCOC(=O)[C@]12Cc3cc(OC)ccc3[C@H]1N(C(C)C)C(=O)c1ccccc12`, the inhibition is 24.5% (inactive).

As to `COC1C(O)C(C)OC(OC2CCC3(C=O)C(CCC4C3CCC3(C)C(C5=CC(=O)OC5)CCC43O)C2)C1O` (stereo not given), the inhibition is 82.4% (active).

Take `Cc1cccc(-n2c(O)c(/C=N/N3CCOCC3)c(=O)[nH]c2=S)c1`: the inhibition is 19.1% (inactive).

With `COC(=O)CN(CCCl)P1(=O)OCCCN1CCCl` (stereo not given), the inhibition was 6.36% (inactive).

As for `CC(=O)OC1C2(CC3N4C(=O)C5(CO)SSC4(CC31O)C(=O)N5C)OC(C)C(C)(C)C2=O` (stereo not given), the inhibition was 91.3% (active).

With `CN(C)CC1Oc2ccccc2OC1(O)c1ccccc1` (stereo not given), the inhibition is 55.3% (active).

As for `O=c1c2ccccc2nc(CBr)n1-c1ccc(Cl)cc1`, the inhibition is -7.93% (inactive).

For the molecule `Cc1ccc(C(C)C)c(OCC(=O)N2CCN(CC(=O)N3CCOCC3)CC2)c1`, the inhibition is -3.94% (inactive).

Take `COc1ccc(CCn2c(O)c(C=NCCCn3ccnc3)c(=O)[nH]c2=O)cc1OC`: the inhibition was 11.2% (inactive).

With `O=C1NC(=O)C(Cc2ccccc2)C(=O)N1`, the inhibition is 0.735% (inactive).

Values taken from PubChem BioAssay AID624352 (Sanford-Burnham Center for Chemical Genomics, 2012).
